From PubChem
Mdm2-MdmX inh = human Mdm2/MdmX binding inhibition; AID 485346; SaOS-2 split-luciferase Mdm2/MdmX complementation, luminescence; 3% of 330,000 active; inhibition, % at 8 µM; O15151+Q00987;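 active = inhibition of at least 50% at 8 µM in the primary screen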
Beta cell apopt = beta cell apoptosis inhibition. INS-1E cytokine-induced death, ATP luminescence, 48 h; percent of positive-control rescue, neutral wells zero. protection from apoptosis, % (test concentration not listed). 0.8% of 300,000 active;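 active = Every replicate reaches about 75%, or at least half do and their mean reaches it too, limit read from the data; inconclusive = At least half of replicates reach the limit but their mean does not; inactive = Under half of replicates reach the limit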;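 also: 0% = cytokine-treated negative control wells and 100% = positive control rescue; higher means more ATP so stronger rescue from cytokine killing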
NR3A LBD binder = modulators (binders) of human NR3A ligand-binding domain | NR3A LBD differential scanning fluorimetry, Tm shift; 0% = protein alone, 100% = glycine-bound protein | 2.5% of 340,000 active | Tm shift relative to glycine control, % at 25 µM;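 active = melting temperature shift of at least 10% of the positive control shift, at one fixed dose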
CSC inhib = blocks cancer stem cells; cancer stem cell-like cells viability, luminescence; inhibition, % at 7.5 µM; 1.1% of 300,000 active; AID 2717; in the data active = inhibition above about 75%; inconclusive = no clear call, values can overlap the other calls; tested in HMLE shEcad cells
MPTP block = blocks calcium-induced mitochondrial swelling; isolated mouse mitochondria, Ca2+ swelling absorbance, 30 min; inhibition, % at 10 µM; 1.4% of 360,000 active; AID 602449;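 active = inhibition of 50% or more, scaled per plate between neutral and stimulator controls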;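 also: 0% = DMSO wells given calcium and 100% = 1 mM EGTA wells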
Gli-Sufu antag = Gli-Sufu pathway antagonism | 0.74% of 340,000 active | AID 588413 | inhibition, % at 5 µM | Sufu-KO-LIGHT fibroblasts, Gli luciferase reporter luminescence;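 active = inhibition above about 55%, limit read from the data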;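 also: 0% = DMSO-treated cells and 100% = wells with medium but no cells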
Mdm2 MdmX conf = confirmation of human Mdm2/MdmX interaction inhibitors | 55% of 10,000 active | AID 489028 | shares compounds with Mdm2-MdmX inh | Mdm2-MdmX binding, luminescent assay | inhibition, % at 8 µM; in the data active = inhibition above about 40%
Full FLuc ctr = counter-screen for Mdm2/MdmX inhibitors: full-length luciferase | SaOS-2 full-length luciferase counterscreen, luminescence | shares compounds with Mdm2-MdmX inh | 77% of 6,200 active | AID 504607 | inhibition, % at 8 µM;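 active = mean inhibition at 8 µM reaching about 37%, which flags the compound as non-specific, limit read from the data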;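 also: p53-null SaOS-2 cells with luciferase driven by a doxycycline-inducible promoter; compound on cells about two nights before reading with doxycycline added after day one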
An asterisk follows results filed as active; u = inconclusive; x = no result given. An excerpt weighted towards active compounds, which were near 6.6% of everything screened.

SMILES	Mdm2-MdmX inh	Beta cell apopt	NR3A LBD binder	CSC inhib	MPTP block	Gli-Sufu antag	Mdm2 MdmX conf	Full FLuc ctr
Nc1nnc(CC(=O)N/N=C/c2ccc(-c3ccc(Cl)cc3Cl)o2)s1	68*	0	-1	2	6	3	34	83*
O=C(NC1CC1)c1ccc(-c2cnc3cccnn23)cc1	x	x	x	x	1	x	x	x
CC(=O)/C(C#N)=C1\NC(=O)C(Cc2ccccc2Cl)S1 (centres undefined)	87*	-5	-15	-2	0	2	91*	30
Cc1ccc2c(c1)cc(C(=O)NCc1ccccc1)n2C	85*	-5	-3	15	1	5	56*	52*
CCOC(=O)c1c(NC(=O)C2COc3ccccc3O2)sc(C(C)=O)c1C (centres undefined)	16	12	2	0	7	42	x	x
CCN(CC)CCN(C)C(=O)c1[nH]c(C(F)(F)F)nc1-c1ccccc1	x	x	x	x	-1	x	x	x
CCOc1ccc(S(=O)(=O)NCc2ccncc2)cc1NC(=O)c1ccccc1F	67*	-1	0	8	0	0	8	x
CCn1ncc(CNC(=O)c2cccc([N+](=O)[O-])c2)c1C	17	-4	x	-16	x	x	x	x
C(=N\Nc1nncc2ccccc12)/c1ccccn1	79*	98*	-2	-2	0	36	79*	30
CC1(C)Cc2c(c(-c3ccco3)nc3sc4c(NCCN5CCOCC5)ncnc4c23)CO1	51*	5	0	27	1	24	8	x
CCS(=O)(=O)N1CCN=C1SCc1ccc(F)cc1	6	3	0	-13	0	-28	x	x
O=C(NC1CCCCCC1)C1CCC(CNS(=O)(=O)c2ccc(Br)s2)CC1 (centres undefined)	51*	20	1	4	-2	10	11	x
Cc1ccc2[nH]c(-c3cccc(F)c3)cc(=O)c2c1	58*	11	-1	58	-1	24	71*	95*
CCc1nc(SCC(=O)Nc2ccc(Br)cn2)n[nH]1	-11	x	x	3	1	x	x	x
COc1cc(C(=O)O/N=C(\N)c2cccc([N+](=O)[O-])c2)cc(OC)c1OC	74*	x	14*	-4	4	4	36	103*
Cc1ccc2c(NC(=O)c3ccco3)cccc2n1	-1	4	-1	-18	-1	-8	x	x
CCCn1cc(CN2CCC(Oc3ccc(C(=O)N4CCCC4)cc3)CC2)c(C)n1	23	1	1	-11	0	22	x	x
CCOC(=O)/C(=C\c1ccccc1)C(=O)c1cc(C(C)=O)c(Nc2ccccc2)s1	97*	98*	-6	76*	1	11	93*	45*
COc1cccc(-c2ccc(SCC(=O)NC3CCCCC3)nn2)c1	34	5	-1	-5	0	-2	x	x
C/C(=N\NC(=O)COc1ccc(C(C)(C)C)cc1)c1ccc(N2CCOCC2)cc1	1	1	1	19	1	-1	x	x
CC(=O)Nc1ccc(Nc2cc(C(C)C)nc3c(-c4ccccc4)c(C)nn23)cc1	55*	x	17*	84*	2	-10	43*	54*
Cc1cccc(COCC(Cc2ccccc2)N2CCN(C(=O)c3ccc(C(F)(F)F)cc3)CCC2=O)c1 (centres undefined)	57*	-2	-21	33	0	-8	9	x
O=C1N/C(=N/NC(=O)c2cccc3ccccc23)S/C1=C\c1ccccc1OCc1ccccc1	x	x	8	x	38	-9	x	x
Cc1c(NC(=O)c2ccc3c(c2)OCO3)cccc1-c1nc2ccccc2s1	18	10	-8	25	1	-9	x	x
CCOC(=O)c1c(NC(=O)C2COc3ccccc3O2)sc2c1CC(C)(C)NC2(C)C (centres undefined)	84*	9	-1	u	0	18	52*	61*
SMILES	Mdm2-MdmX inh	Beta cell apopt	NR3A LBD binder	CSC inhib	MPTP block	Gli-Sufu antag	Mdm2 MdmX conf	Full FLuc ctr
CCn1c(=O)cc(SCC(=O)N2CCOCC2)c2ccccc21	39	-6	-2	0	-1	24	x	x
COc1ccc(Nc2nc(-c3sc(C)nc3C)cs2)c(OC)c1	65*	x	-24	57	1	-6	56*	63*
O=C(Sc1cccc2cccnc12)c1ccccc1Br	97*	52	x	24	2	x	90*	4
O=C(CCl)Nc1ccccc1Sc1ccccc1	13	-11	2	x	-1	-6	x	x
O=c1[nH]c(=O)n(Cc2ccco2)c2c1C(C(F)(F)F)(C(F)(F)F)N=C(CCc1ccccc1)N2	51*	15	2	-8	7	8	39	65*
O=C(CCl)NC1CCCc2ccccc21 (centres undefined)	58*	6	-4	4	0	10	20	x
CC[C@]12c3[nH]c4ccc(OC)cc4c3CCN1C(=O)C(CC(=O)NCc1ccco1)C[C@@H]2C(=O)N1CCN(C(=O)c2ccco2)CC1 (some centres undefined)	-2	x	0	x	-1	20	x	x
CCOC(=O)c1c(C)n(-c2ccc(C)cc2)c2c(CC(C)=O)c(Br)c(OC)c(O)c12	28	-1	-6	x	3	0	x	x
O=C1c2ccccc2C(=O)C1c1nccc2ccccc12	67*	33	-1	-5	1	19	10	x
C[C@H]1COC(=O)[C@H](CC(=O)OC(C)(C)C)C/C=C\C[C@H](CC(=O)N(CCO)Cc2ccccc2)C(=O)N1	9	1	-1	-23	-1	-8	x	x
O=C(CSc1nnc(CNC(=O)c2ccccc2F)o1)NC1CCCC1	-2	-9	-3	-11	-1	-9	x	x
CCN(c1cccc(C)c1)S(=O)(=O)c1ccc(-c2cc(C)no2)s1	53*	8	-16	58	1	22	53*	69*
CCOc1ccc(S(=O)(=O)N2CCC(C(=O)NC3CCCC3)CC2)cc1	27	-2	-4	-6	0	-7	x	x
CC(=O)c1cc(Cl)ccc1OCC(=O)Nc1cccc(S(=O)(=O)N2CCCC2)c1	5	x	-4	x	1	-1	x	x
CCC(=O)NNc1nc2c(C)cc(C)cc2s1	7	1	0	-2	0	-34	x	x
COc1cc([C@@H]2c3cc4c(cc3[C@@H](O)[C@@H](CO)[C@@H]2CO)OCO4)cc(OC)c1O[Si](C)(C)C(C)(C)C	53*	-7	x	58	x	x	4	x
CCCCc1ccc(NC(=O)N2CCNC(=O)C2CC(=O)Nc2ccsc2C(=O)OC)cc1 (centres undefined)	29	-9	-1	-9	-2	-5	x	x
